Reference: PubChem BioAssay (EPA / NIEHS)
Where “and” joins values, the source holds several entries; their conditions need not be identical. Equal entries are not always repeated. Records with an inconclusive call do not appear. Calls of active or inactive are those of the source. The calls were made as follows, unless noted: active = hit-call score of the fitted dose curve at least 0.9, where 1 is the maximum; inconclusive = response in the unintended direction; inactive = score below 0.9.

Assays:
[1] = molecular target: human Peroxisome Proliferator-activated Receptor alpha (PPARa), PPARA (gene 5465) (UniProt Q07869); assay: ATG_PPARa_TRANS: Attagene TRANS-FACTORIAL HepG2 Assay for human Peroxisome Proliferator-activated Receptor alpha (PPARa) (AID 2283001);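 as to AC50: potency for gain of reporter signal over DMSO so agonist or activator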
Summary of the method: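 Cells (HepG2) are transfected with multiple reporter transcription units, exposed to chemical for 24 h, then total RNA is reverse-transcribed and amplified. Labelled products are quantified by capillary electrophoresis; induction is referenced to DMSO.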

[2] = molecular target: human Peroxisome Proliferator-activated Receptor delta (PPARd), PPARD (gene 5467) (UniProt Q03181); assay: ATG_PPARd_TRANS: Attagene TRANS-FACTORIAL HepG2 Assay for human Peroxisome Proliferator-activated Receptor delta (PPARd) (AID 2283002)
Summary of the method: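 Multiplexed trans-activation format: HepG2 liver cells expressing exogenous NR-Gal4 chimeras and GAL4-UAS reporters were exposed for 24 h. Reporter mRNA was detected by RT-PCR with capillary electrophoresis fluorescence; activity fitted as gain of signal relative to DMSO.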

[3] = molecular target: human Retinoic Acid Receptor beta (RARb), RARB (gene 5915) (UniProt P10826); assay: ATG_RARb_TRANS: Attagene TRANS-FACTORIAL HepG2 Assay for human Retinoic Acid Receptor beta (AID 2283004)
Summary of the method: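 HepG2, transient MRTU transfection, NR–Gal4 chimera, 24 h treatment; RT-PCR plus CE fluorescence detection of reporter mRNA; gain of signal vs DMSO.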

[4] = molecular target: Nuclear receptor subfamily 1 group I member 2 (Homo sapiens) (UniProt O75469); assay: ATG_PXR_TRANS: Attagene TRANS-FACTORIAL HepG2 Assay for human Pregnane X Receptor (PXR) (AID 2283008)
Summary of the method: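 Trans-factorial format: exogenous NR-Gal4 fusion activity, not endogenous factor, in transfected human HepG2 liver cells. After 24 h dosing, RNA isolated, reverse-transcribed, amplified and resolved by capillary electrophoresis; induction scored versus DMSO.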

[5] = molecular target: human Retinoic Acid Receptor gamma (RARg), RARG (gene 5916) (UniProt P13631); assay: ATG_RARg_TRANS: Attagene TRANS-FACTORIAL HepG2 Assay for human Retinoic Acid Receptor gamma (RARg) (AID 2283009);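 as to AC50: AC50 is for reporter induction above DMSO meaning RARg activation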
Summary of the method: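 TRANS format measured activity of exogenous NR-GAL4 fusion (RARg) in transfected HepG2 liver cells after 24 h dosing. Induced reporter RNA was detected by RT-PCR/capillary electrophoresis fluorescence, analysed in the positive direction against DMSO.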

[6] = read-out: Intercellular Adhesion Molecule 1 (ICAM1), ICAM1 (gene 3383); assay: BSK_3C_ICAM1: BioMAP Diversity Plus: 3C Assay for Intercellular Adhesion Molecule 1 (ICAM1) Biomarker Activity (AID 2283003; active = hit-call score of the fitted dose curve at least 0.9, where 1 is the maximum; inactive = score below 0.9); conditions: primary human endothelial cells (HUVEC); actives raise or lower the signal
Summary of the method: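 Chemicals are dosed onto primary human umbilical vein endothelium (3C system). After 24 h, ICAM-1 is measured by ELISA, and responses are fitted bidirectionally relative to DMSO.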

[7] = BSK_3C_Proliferation: Cell Proliferation Assessment in the BioMAP Diversity Plus: 3C Assay (AID 2283006; active = hit-call score of the fitted dose curve at least 0.9, where 1 is the maximum; inactive = score below 0.9;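 as to AC50: potency may reflect either rise or fall in cell number versus DMSO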); conditions: primary human endothelial cells (HUVEC)
Summary of the method: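 Cells (human umbilical vein endothelial, sub-confluent) receive test chemical; after 48 h they are fixed in 10% trichloroacetic acid, stained with 0.1% SRB and read at 560 nm. Activity is referenced to DMSO, fitting increases and decreases.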

[8] = molecular target: Peroxisome proliferator-activated receptor gamma (Homo sapiens) (UniProt P37231); assay: ATG_PPARg_TRANS: Attagene TRANS-FACTORIAL HepG2 Assay for human Peroxisome Proliferator-activated Receptor-gamma (PPARg) (AID 2283007)
Summary of the method: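 After 24 h of chemical exposure, transfected HepG2 cells carrying PPARγ-Gal4 chimera reporter constructs are lysed for RNA. Reporter transcripts are measured by RT-PCR and capillary electrophoresis with fluorescent labelling, and gain of signal is fitted versus DMSO.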

[9] = molecular target: human RAR-related Orphan Receptor beta (RORb), RORB (gene 6096) (UniProt Q92753); assay: ATG_RORb_TRANS: Attagene TRANS-FACTORIAL HepG2 Assay for human RAR-related Orphan Receptor beta (RORb) (AID 2283010)
Summary of the method: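 Transfect HepG2 with multiple GAL4-UAS reporter transcription units; dose chemicals for 24 h; isolate RNA, reverse-transcribe and PCR-amplify reporter sequences; label, digest and resolve fragments by capillary electrophoresis; fit increases relative to DMSO.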

[10] = molecular target: Retinoic acid receptor alpha (Homo sapiens) (UniProt P10276); assay: ATG_RARa_TRANS: Attagene TRANS-FACTORIAL HepG2 Assay for human Retinoic Acid Receptor alpha (RARa) (AID 2283005);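 as to AC50: potency for increased reporter signal meaning RARa activation over DMSO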
Summary of the method: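 HepG2 cells transiently transfected with multiple reporter units expressing chimeric RARα-GAL4 fusion, with GAL4-UAS-driven reporters. After 24 h compound exposure, reporter mRNA induction quantified by RT-PCR and capillary electrophoresis with fluorescent labeling; gain-of-signal fitted relative to DMSO control.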

Measured: AC50

Chain of human Retinoic Acid Receptor beta (RARb), RARB (gene 5915) (P10826 whole entry, looked up, the tested form may be a part): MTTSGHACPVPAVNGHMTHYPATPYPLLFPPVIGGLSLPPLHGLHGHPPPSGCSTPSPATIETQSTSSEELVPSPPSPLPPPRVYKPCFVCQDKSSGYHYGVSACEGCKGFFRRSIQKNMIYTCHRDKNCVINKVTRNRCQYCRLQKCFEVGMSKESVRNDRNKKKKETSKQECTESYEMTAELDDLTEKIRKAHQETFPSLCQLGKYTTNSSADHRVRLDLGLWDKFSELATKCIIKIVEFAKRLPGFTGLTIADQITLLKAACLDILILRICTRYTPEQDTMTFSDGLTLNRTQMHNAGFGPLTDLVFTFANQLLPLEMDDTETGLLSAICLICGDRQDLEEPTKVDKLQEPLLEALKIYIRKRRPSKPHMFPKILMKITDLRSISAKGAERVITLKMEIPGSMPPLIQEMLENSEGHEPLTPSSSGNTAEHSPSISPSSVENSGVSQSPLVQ
Chain of Retinoic acid receptor alpha (Homo sapiens) (P10276 whole entry, looked up, the tested form may be a part): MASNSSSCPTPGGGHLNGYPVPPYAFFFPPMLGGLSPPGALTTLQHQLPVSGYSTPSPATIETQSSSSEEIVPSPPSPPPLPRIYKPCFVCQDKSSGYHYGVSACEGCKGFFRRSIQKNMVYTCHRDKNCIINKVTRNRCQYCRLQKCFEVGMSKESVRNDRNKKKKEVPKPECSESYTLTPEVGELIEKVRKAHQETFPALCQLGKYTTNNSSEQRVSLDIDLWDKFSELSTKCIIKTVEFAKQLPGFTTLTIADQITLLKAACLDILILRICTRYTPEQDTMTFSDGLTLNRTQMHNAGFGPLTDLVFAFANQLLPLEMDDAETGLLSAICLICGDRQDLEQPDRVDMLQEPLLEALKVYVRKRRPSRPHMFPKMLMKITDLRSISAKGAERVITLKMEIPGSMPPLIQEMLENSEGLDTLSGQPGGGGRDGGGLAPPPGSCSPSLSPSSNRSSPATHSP
Chain of human Peroxisome Proliferator-activated Receptor delta (PPARd), PPARD (gene 5467) (Q03181 whole entry, looked up, the tested form may be a part): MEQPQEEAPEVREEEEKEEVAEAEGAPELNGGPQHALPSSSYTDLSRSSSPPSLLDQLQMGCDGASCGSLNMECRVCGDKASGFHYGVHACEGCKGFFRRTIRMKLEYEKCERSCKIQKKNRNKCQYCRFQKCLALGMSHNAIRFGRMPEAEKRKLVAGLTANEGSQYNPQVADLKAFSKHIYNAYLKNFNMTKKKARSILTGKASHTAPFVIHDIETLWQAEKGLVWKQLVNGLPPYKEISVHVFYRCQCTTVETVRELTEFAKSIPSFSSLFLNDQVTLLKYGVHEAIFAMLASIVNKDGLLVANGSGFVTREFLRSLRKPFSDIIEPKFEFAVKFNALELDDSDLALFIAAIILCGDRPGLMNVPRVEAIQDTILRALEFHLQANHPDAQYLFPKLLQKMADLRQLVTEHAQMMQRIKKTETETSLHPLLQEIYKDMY
Chain of human Peroxisome Proliferator-activated Receptor alpha (PPARa), PPARA (gene 5465) (Q07869 whole entry, looked up): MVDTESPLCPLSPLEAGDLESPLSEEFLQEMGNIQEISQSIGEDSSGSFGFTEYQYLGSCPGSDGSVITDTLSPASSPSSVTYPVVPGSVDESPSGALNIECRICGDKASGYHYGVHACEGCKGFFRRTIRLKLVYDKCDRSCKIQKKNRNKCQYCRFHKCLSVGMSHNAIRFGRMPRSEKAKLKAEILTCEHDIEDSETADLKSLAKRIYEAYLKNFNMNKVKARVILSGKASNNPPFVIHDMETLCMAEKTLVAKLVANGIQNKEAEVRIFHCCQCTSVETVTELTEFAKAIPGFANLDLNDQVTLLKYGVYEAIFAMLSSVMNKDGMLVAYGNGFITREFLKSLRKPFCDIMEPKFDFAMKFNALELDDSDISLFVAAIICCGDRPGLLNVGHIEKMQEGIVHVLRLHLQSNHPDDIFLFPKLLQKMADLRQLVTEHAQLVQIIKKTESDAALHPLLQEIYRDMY
Chain of Nuclear receptor subfamily 1 group I member 2 (Homo sapiens) (O75469 whole entry, looked up, the tested form may be a part): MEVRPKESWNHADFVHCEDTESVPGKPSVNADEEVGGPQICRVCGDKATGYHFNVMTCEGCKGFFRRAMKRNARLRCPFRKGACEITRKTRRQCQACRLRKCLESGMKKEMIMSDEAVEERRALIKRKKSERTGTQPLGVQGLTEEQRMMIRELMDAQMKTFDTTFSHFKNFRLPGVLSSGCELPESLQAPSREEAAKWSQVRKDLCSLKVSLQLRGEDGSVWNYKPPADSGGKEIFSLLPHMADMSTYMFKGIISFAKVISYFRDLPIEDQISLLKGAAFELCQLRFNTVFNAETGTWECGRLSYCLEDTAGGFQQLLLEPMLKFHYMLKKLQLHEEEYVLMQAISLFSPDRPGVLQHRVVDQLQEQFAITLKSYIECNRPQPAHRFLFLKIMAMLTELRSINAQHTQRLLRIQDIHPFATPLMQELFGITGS
Chain of Peroxisome proliferator-activated receptor gamma (Homo sapiens) (P37231 whole entry, looked up, the tested form may be a part): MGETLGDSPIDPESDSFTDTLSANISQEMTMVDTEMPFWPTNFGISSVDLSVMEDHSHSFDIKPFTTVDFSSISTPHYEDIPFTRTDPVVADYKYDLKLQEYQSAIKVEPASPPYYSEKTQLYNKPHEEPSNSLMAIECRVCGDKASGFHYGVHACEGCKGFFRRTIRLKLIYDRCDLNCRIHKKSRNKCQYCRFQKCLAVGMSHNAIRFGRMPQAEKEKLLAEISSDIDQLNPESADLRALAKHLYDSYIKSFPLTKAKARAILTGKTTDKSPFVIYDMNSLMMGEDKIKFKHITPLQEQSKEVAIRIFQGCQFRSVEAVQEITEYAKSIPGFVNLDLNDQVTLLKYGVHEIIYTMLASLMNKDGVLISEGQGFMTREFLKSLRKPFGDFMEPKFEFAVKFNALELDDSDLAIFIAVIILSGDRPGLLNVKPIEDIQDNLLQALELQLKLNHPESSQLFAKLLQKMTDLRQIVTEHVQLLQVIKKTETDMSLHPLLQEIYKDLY
Chain of human RAR-related Orphan Receptor beta (RORb), RORB (gene 6096) (Q92753 whole entry, looked up, the tested form may be a part): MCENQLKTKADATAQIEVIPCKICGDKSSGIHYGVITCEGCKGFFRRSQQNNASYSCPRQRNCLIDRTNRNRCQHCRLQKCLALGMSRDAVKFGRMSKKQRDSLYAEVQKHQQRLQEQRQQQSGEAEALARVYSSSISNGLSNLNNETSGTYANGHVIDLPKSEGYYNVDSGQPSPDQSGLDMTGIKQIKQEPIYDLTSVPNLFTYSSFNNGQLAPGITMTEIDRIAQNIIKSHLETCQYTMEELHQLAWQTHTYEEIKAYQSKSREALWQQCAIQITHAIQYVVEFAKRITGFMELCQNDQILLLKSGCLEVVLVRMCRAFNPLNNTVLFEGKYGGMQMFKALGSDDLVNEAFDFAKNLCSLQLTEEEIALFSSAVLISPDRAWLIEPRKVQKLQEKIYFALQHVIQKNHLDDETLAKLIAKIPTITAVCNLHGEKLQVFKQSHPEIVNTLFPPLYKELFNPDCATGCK
Chain of human Retinoic Acid Receptor gamma (RARg), RARG (gene 5916) (P13631 whole entry, looked up, the tested form may be a part): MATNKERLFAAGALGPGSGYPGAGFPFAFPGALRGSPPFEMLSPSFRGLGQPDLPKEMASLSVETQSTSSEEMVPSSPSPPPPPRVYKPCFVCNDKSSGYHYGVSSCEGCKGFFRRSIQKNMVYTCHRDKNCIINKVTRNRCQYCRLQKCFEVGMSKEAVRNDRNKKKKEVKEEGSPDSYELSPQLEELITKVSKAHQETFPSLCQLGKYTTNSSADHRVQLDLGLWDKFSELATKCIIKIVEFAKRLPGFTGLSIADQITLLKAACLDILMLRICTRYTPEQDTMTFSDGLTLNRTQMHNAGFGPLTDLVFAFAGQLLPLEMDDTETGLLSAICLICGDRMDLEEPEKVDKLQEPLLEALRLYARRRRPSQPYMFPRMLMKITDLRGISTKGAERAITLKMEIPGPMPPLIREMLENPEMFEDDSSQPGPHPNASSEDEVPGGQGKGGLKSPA

CC(C)(C)C1CCCCC1=O (centres undefined)
inactive: [1] | [2] | [3] | [4] | [5]

O=C(c1ccc(O)cc1)c1ccc(O)cc1O
active: [7] 20 µM and 15 µM | [8] 35.3 µM
inactive: [1] | [2] | [6] | [4] | [9]

C=CC(C)(CCC=C(C)C)OC(=O)C(C)C (centres undefined)
inactive: [1] | [2] | [3] | [5]
active: [4] 27.4 µM

C(=CC=Nc1ccccc1)C=CNc1ccccc1
inactive: [1] | [2] | [3] | [8] | [4] | [5]

CCCCC(CC)COC(=O)c1ccccc1 (centres undefined)
inactive: [1] | [2] | [3] | [8] | [4] | [9]

Cc1ccc(C(C)c2ccc(C)c(C)c2)cc1C
inactive: [1] | [2] | [3] | [9]
active: [8] 30.9 µM | [4] 2.91 µM

C=CCOCC(O)CCl (centres undefined)
active: [4] 47.2 µM
not listed: [10]
inactive: all other assays above

CC(=O)c1ccc[nH]1
inactive: [1] | [2]

N=c1ccn2c(n1)O[C@H]1[C@H](O)[C@@H](CO)O[C@H]12
inactive: [1]

COCc1c(C(C)C)nc(C(C)C)c(/C=C/[C@@H](O)C[C@@H](O)CC(=O)O)c1-c1ccc(F)cc1
inactive: [1] | [2] | [6]
active: [7] 0.039 µM | [8] 12.8 µM | [4] 1.76 µM

c1ccc(-c2ccccn2)nc1
active: [7] 29 µM
not listed: [3] | [9] | [10]
inactive: all other assays above

CCCCCCCCCCCCCCCC[N+](C)(C)CC
active: [1] 13.3 µM | [6] 3.44 µM | [10] 17.8 µM | [7] 0.636 µM | [8] 15.6 µM | [5] 19.6 µM
inactive: [2] | [3] | [4]

NC(=O)C1CO1 (centres undefined)
inactive: [1] | [2] | [3]

CCCCCCCCCCCSCC(=O)O
inactive: [10] | [4]
active: [1] 2.85 µM | [2] 7.11 µM | [8] 9.6 µM

CC=CCO
inactive: [1] | [2] | [3] | [4] | [5]

C=C(C)C(=O)OCC(C)C
inactive: [1]

Nc1ccc(N)c(Cl)c1
active: [2] 68 µM | [7] 13.1 µM and 16.2 µM | [4] 4.08 µM
inactive: [1] | [6] | [10] | [5]

CCCCCCCCCCCCCCCC[n+]1ccccc1
inactive: [1] | [2] | [3] | [8] | [5]

CC(=O)[C@H]1[C@H](C#N)C[C@H]2[C@@H]3CC=C4C[C@@H](O)CC[C@]4(C)[C@H]3CC[C@@]21C
inactive: [1] | [2] | [3] | [4] | [9]

CCCC(C)CCC(C)=O (centres undefined)
inactive: [1] | [2] | [3] | [5]

c1ccc2c(c1)ccc1ncccc12
active: [7] 20 µM | [8] 67.1 µM | [5] 33.2 µM
not listed: [9] | [10]
inactive: all other assays above

CC(=O)CC(N)=O
inactive: [1] | [2]

C[Si](C)(C)O[Si](O)(O)O
inactive: [1] | [2] | [3] | [4] | [5]

CCC(CC)C(=O)O
inactive: [1] | [2] | [3]

Nc1ccc2cc3ccccc3cc2c1
active: [8] 26.8 µM
inactive: [1] | [2] | [3] | [4] | [5]

C=CC(=O)OCCOC(=O)C=C
inactive: [1] | [2] | [3] | [4] | [5]

CCCCC/C=C\C/C=C\CCCCCCCC(=O)OC
active: [1] 32 µM | [2] 100 µM | [6] 32.7 µM | [7] 27.1 µM | [8] 4.68 µM

COC(=O)c1ccccc1OC
inactive: [1]

COCC(C)N (centres undefined)
inactive: [1] | [2] | [3] | [8] | [4]

CCOc1nc(F)cc2nc(S(=O)(=O)Nc3c(Cl)cccc3C(=O)OC)nn12
active: [8] 46.2 µM
not listed: [4] | [9]
inactive: all other assays above

Cc1cnc(NC(=O)C2=C(O)c3ccccc3S(=O)(=O)N2C)s1
inactive: [1] | [2] | [3] | [10] | [5] | [9]

CCO[Si](CCCN=C=O)(OCC)OCC
not listed: [9] | [10]
inactive: all other assays above

CC(C)c1ccc2c(C(C)C)cc(C(C)C)c(S(=O)(=O)O)c2c1
active: [8] 25.1 µM | [4] 1.23 µM
inactive: [1] | [2] | [3]

S=C(NC1CCCCC1)NC1CCCCC1
active: [4] 8.05 µM
not listed: [3] | [9] | [10]
inactive: all other assays above

C/C=C\C/C=C/CCCCCCCCOC(C)=O
inactive: [1] | [2] | [6]
active: [7] 22.3 µM | [8] 8.89 µM | [4] 40.8 µM
